Source: PubChem BioAssay (NCI)
Compounds without any hit were thinned out: in the full panel of roughly 83,000, 20% have a hit.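 Cell lines were cultured in 96-well plates, exposed to a single compound concentration, and assessed for percent growth 48 hours later.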 Unmarked numbers belong to inactive results. Calls of active or inactive are those of the source. How the source made its calls: active means growth percent below 10; inactive means the rest.

System: SK-OV-3 ovarian
Experiment: NCI-60 one-dose screen, 48 h (100 = growth as untreated, 0 = no growth, -100 = all killed)
Settings: 10 µM unless noted

Structure (SMILES) | growth
COc1cc2c3c(c4c5ccccc5[nH]c4c2c(OC)c1OC)C(=O)N(O)C3=O | 48.8%
Cc1cc2nc3c4cc(O)ccc4n(CCN(C)C)c3nc2cc1C | -2.47% (active)
Cc1csc(Nc2nc(-c3ccc(Cl)cc3)nc(C(Cl)(Cl)Cl)n2)n1 | 94.1%
Cc1cc(C)nc(NC(N)=NCCc2ccccc2)n1 | 46.7%
COc1cc(-c2c(C#N)c(-c3cccs3)nc3c2c(-c2ccccc2)nn3-c2ccccc2)ccc1O | 82.7%
CN1CCN(c2ccc3nc(-c4[nH]ncc4Nc4ncnc5c4OCCCN5)[nH]c3c2)CC1 | -21.5% (active)
COC(=O)[C@]12CC[C@@H](C)[C@H](C)[C@@H]1C1=CC[C@@H]3[C@@]4(C)C[C@@H](O)[C@H](O)[C@@](C)(CO)C4=CC[C@@]3(C)[C@]1(C)CC2 | -5.82% (active)
O=C(NO)c1ccc(Cn2c(=O)n(-c3ccccc3)c(=O)c3ccccc32)cc1 | 26.3%
COC(=O)[C@]12CC[C@@H](C)[C@H](C)[C@@H]1C1=CC(=O)[C@@H]3[C@@]4(C)C[C@@H](O)[C@H](O)[C@@]5(C)COC(=C45)C[C@@]3(C)[C@]1(C)CC2 | 83.9%
Cn1cc(-c2csc(-c3cn(CCN)c4ccc(F)cc34)n2)c2cccnc21 | 78%
CN(C)CCCCC(C(=O)CBr)(c1ccccc1)c1ccccc1 | 79.1%
CC/C=C\C[C@H]1CC=C2C(=O)C=C[C@@H]2CC=CCCCC(=O)O[C@@H](CCCCC)CC=C2C(=O)C=C[C@@H]2CC=CCCCC(=O)O[C@@H](CCCCC)CC=C2C(=O)C=C[C@@H]2CC=CCCCC(=O)O[C@@H](CCCCC)CC=C2C(=O)C=C[C@@H]2CC=CCCCC(=O)O1 | 73.4% [7.9 µM]
